Source: PubChem BioAssay
LYPLA2 counter: counter-screen for PME1 inhibitors: inhibitors of human LYPLA2; O95372; recombinant LYPLA2, FP-Rh probe fluorescence polarization; inhibition, % at 5.9 µM; hit rate 0.38% among 320,000;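 active = inhibition above the screen-wide mean plus 3 SD, limit set per campaign, cut at about 26% in these data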;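 also: 0% = LYPLA2 with DMSO and 100% = wells lacking LYPLA2 enzyme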
Target sequence (O95372 whole entry, looked up): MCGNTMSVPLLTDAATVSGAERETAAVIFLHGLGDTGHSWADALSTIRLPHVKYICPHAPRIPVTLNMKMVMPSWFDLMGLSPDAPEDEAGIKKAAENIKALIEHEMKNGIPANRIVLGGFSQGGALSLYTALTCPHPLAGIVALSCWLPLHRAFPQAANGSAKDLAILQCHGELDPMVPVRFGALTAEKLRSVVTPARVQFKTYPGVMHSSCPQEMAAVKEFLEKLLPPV
PREPL inh: inhibits the human prolyl oligopeptidase-like enzyme | AID 2751 | Q4J6C6 | hit rate 0.68% among 320,000 | inhibition, % at 5.96 µM | recombinant PREPL, fluorescence polarization activity-based probe; in the data active = inhibition above about 43%;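 also: 0% = enzyme with DMSO and 100% = wells lacking enzyme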
LYPLA1 inh: LYPLA1 (human) inhibition in PME1 counter-screen; O75608; inhibition, % at 5.9 µM; hit rate 0.16% among 320,000; recombinant LYPLA1, FP-Rh probe fluorescence polarization;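 active = inhibition above the mean of all tested compounds plus 3 SD, set per campaign, cut at about 14% in these data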;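 also: inhibitors block serine hydrolase probe labeling of LYPLA1 so polarization falls; 0% = enzyme with DMSO and 100% = wells lacking LYPLA1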
GSTO1 inh: blocks human GSTO1 in RBBP9 counter-screen. P78417. recombinant GSTO1, activity-based probe fluorescence polarization. inhibition, % at 5.96 µM. hit rate 1.1% among 300,000. AID 1974;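 active = inhibition above the campaign mean inhibition plus 3 SD, cut at about 35% in these data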;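 also: 0% = GSTO1-1 with DMSO and 100% = wells lacking GSTO1-1 enzyme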
Fam108B inh: blocks mouse Fam108B hydrolase in RBBP9 counter-screen; inhibition, % at 9.51 µM; AID 1947; recombinant Fam108B, FP-Rh probe fluorescence polarization; hit rate 0.33% among 300,000;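 active = inhibition above the screen mean inhibition plus 3 SD, computed separately per campaign, cut at about 18% in these data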;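 also: inhibitors lower polarization as less probe binds the enzyme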
PME-1 inh: PME-1 (human) inhibition. recombinant PME-1, FP-Rh probe fluorescence polarization. inhibition, % at 5.9 µM. hit rate 0.53% among 320,000. AID 2130;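 active = inhibition above the campaign mean of all compounds plus 3 SD, cut at about 26% in these data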;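 also: competitive labeling of PME-1 active site by serine hydrolase directed probe; 0% = PME-1 with DMSO and 100% = wells lacking PME-1 enzyme; inhibitors block probe labeling so polarization falls and inhibition rises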
Target sequence (Q9Y570 whole entry, looked up): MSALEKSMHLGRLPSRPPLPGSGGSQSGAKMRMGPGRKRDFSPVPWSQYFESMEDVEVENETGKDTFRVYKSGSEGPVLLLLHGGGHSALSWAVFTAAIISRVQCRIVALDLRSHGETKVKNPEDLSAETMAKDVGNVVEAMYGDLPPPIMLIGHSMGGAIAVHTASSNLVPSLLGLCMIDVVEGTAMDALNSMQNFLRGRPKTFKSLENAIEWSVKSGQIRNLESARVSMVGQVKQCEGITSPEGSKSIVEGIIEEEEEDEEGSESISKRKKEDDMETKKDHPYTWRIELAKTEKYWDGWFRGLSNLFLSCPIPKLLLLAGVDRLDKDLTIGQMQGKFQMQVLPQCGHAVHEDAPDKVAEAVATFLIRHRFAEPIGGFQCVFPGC
GSTO1 inh conf: GSTO1 (human) inhibition, confirmation | AID 2176 | shares compounds with GSTO1 inh | hit rate 54% among 2,400 | recombinant GSTO1, probe fluorescence polarization | inhibition, % at 5.96 µM;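 active = inhibition above the primary screen's cutoff, its mean inhibition plus 3 SD, cut at about 35% in these data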;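 also: loss of polarization as inhibitors block binding of rhodamine sulfonate ester activity probe; 0% = GSTO1 with DMSO and 100% = wells lacking GSTO1 enzyme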
GSTO1 recomb ABPP: inhibitors of recombinant human GSTO1. shares compounds with GSTO1 inh. hit rate 30% among 130. gel ABPP SE-Rh probe fluorescence. inhibition, % at 1 µM;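 active = inhibition of the enzyme GSTO1 above about 75%, limit read from the data; inactive = inhibition below that limit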
* marks the source's active call; other numbers are inactive results; / = no result given; ! = not active in a repeat. Rows were chosen to be rich in hits. Some 2% of all compounds tested hit in one or more screens of this group.

SMILES	LYPLA2 counter	PREPL inh	LYPLA1 inh	GSTO1 inh	Fam108B inh	PME-1 inh	GSTO1 inh conf	others
CC1(C)CC(=O)C(C2(O)C(=O)NC(=O)NC2=O)=C(O)C1	-7	-6	1	68*	2	-1	60*
COCCNC(=O)c1c(N)n(CCC(C)C)c2nc3ccccc3nc12	-4	11	-1	75*	7	7	6
CCCCCCCCn1sccc1=O	-4	7	0	/	/	-4	/
CCN1C[C@]2(COC)CC[C@H](O)[C@]34C1[C@](O)([C@@H](OC)[C@H]23)[C@@]1(O)C[C@H](OC)[C@H]2C[C@@H]4[C@@H]1[C@H]2OC	0	1	1	-1	2	-3	/
Cn1cc(NC(=O)CCl)cn1	-1	-6	-1	80*	1	-8	89*
BrCC(Br)(Br)Br	12	17	3	/	/	-4	/
NC(C(=O)O)c1cc(=O)[nH]o1 (stereo not given)	-3	4	-1	8	-4	-1	/
Nc1c(C(=O)OCC2CCCO2)c2nc3ccccc3nc2n1Cc1cccs1 (stereo not given)	-8	14	-1	39*	0	12	5
C[C@]12CC[C@@H]3c4ccc(O)c(O)c4CC[C@H]3[C@@H]1CC[C@@H]2O	0	18	-4	61*	-1	-12	8
CCCN1CCc2cccc3c2[C@H]1Cc1ccc(O)c(O)c1-3	-13	17	-9	93*	-1	5	9
COC(=O)C1=C(c2cccc(OCc3ccccc3)c2)C[C@@H]2CC[C@H]1N2C(=O)NCc1ccccc1OC	-2	33	-3	/	/	-3	/
CC(=O)O[C@H]1[C@H]2O[C@]23[C@@H]2CC[C@]4(O)C[C@@H](O)CC[C@]4(C)C2CC[C@]3(C)[C@H]1c1ccc(=O)oc1 (stereo not given in full)	0	1	0	/	/	2	/
O=C1NC(=O)C(Sc2ccccc2[N+](=O)[O-])C(=O)N1	2	5	-4	48*	7	1	8
CN(C)C1C(=O)C(C(N)=O)=C(O)C2(O)C(=O)C3=C(O)c4c(O)cccc4C(C)(O)C3C(O)C12 (stereo not given)	4	20	-2	68*	15	-10	42*
CCN1C[C@]2(C)CC[C@H](O)[C@]34C1[C@H](C[C@H]23)[C@@]1(O)C[C@H](OC)[C@H]2C[C@@H]4[C@@H]1C2O (stereo not given in full)	-4	8	-3	3	-9	-9	/
Oc1ccc2c3c1O[C@H]1c4[nH]c5ccccc5c4C[C@@]4(O)C(C2)N(CC2CC2)CC[C@]314	3	16	-3	40*	4	2	3
Cc1ccc(/C=C2\C(=O)NC(=S)N(c3cccc(F)c3)C2=O)o1	-6	-6	-11	1	-2	-11	/
CN1CC[C@@]2(C)c3cc(O)ccc3N(C)C2O1 (stereo not given in full)	4	8	-4	85*	1	7	51*
CNc1ccc2oc(C[C@H]3O[C@@]4(CC[C@H]3C)O[C@H]([C@H](C)C(=O)c3ccc[nH]3)[C@H](C)C[C@H]4C)nc2c1C(=O)O	7	16	-3	42*	1	0	8
Cn1c(O)c(C2=NN(C(=O)CCl)C(c3ccccc3)C2)c(=O)n(C)c1=O (stereo not given)	3	-2	1	102*	4	3	98*
Cc1cccc(NP(=O)(Oc2ccccc2)Oc2ccccc2)c1C	-4	-15	-1	4	0	3	/
c1ccc(-c2[nH]c[n+](CC3CO3)c2-c2ccccc2)cc1 (stereo not given)	4	19	-10	76*	-2	-3	81*	GSTO1 recomb ABPP=24
CN1CCN(c2ccc3c(c2)S(=O)(=O)c2ccccc2C3=O)CC1	0	-4	-5	4	0	0	/
COc1ccc(C(=O)O/N=C(/C(N)=O)P(=O)(OC(C)C)OC(C)C)cc1	-3	1	0	-1	-5	1	/
O=C1C(c2ccccc2)=C(N2CC2)c2ccccc21	0	10	-3	41*	-2	3	33
SMILES	LYPLA2 counter	PREPL inh	LYPLA1 inh	GSTO1 inh	Fam108B inh	PME-1 inh	GSTO1 inh conf	others
COC(=O)C1=C(c2ccc(OC(F)(F)F)cc2)C[C@@H]2CC[C@H]1N2C(=O)N1CCCCC1	4	-7	-1	/	/	-3	/
CCC(C)/C=C(C)/C=C/C1=CC2=C(Cl)C(=O)C(C)(OC(C)=O)C(=O)C2=CO1 (stereo not given)	12	13	9	43*	11	8	40*
NC(N)=Nc1ccc2[nH]c3c(c2c1)C[C@@]1(O)[C@H]2Cc4ccc(O)c5c4[C@@]1(CCN2CC1CC1)C3O5 (stereo not given in full)	/	14	/	/	/	/	/
COc1cc2c(cc1OC)-c1c(OC)c(OC)cc3c1[C@H](C2)N(C)CC3	2	19	3	47*	4	4	71*
Nc1c(C(=O)NCC2CCCO2)c2nc3ccccc3nc2n1Cc1ccco1 (stereo not given)	-8	19	-4	16	-1	-4	/
CC[C@@H](CO)NC(=O)[C@@H]1C=C2c3cccc4c3c(cn4C)C[C@H]2N(C)C1	10	54*!	6	48*!	3	5	12
O=C(CN1CCCC1=O)N1CCOCC1	-6	5	1	56*	-4	-5	12
COC(=O)C1=C(c2ccc(F)cc2OCc2ccccc2)C[C@@H]2CC[C@H]1N2C(=O)NCCCc1ccccc1	-8	25	-3	/	/	-2	/
CCN1CCN(C(=O)COc2ccc3oc4c(c3c2)CCCC4)CC1	/	34	/	/	/	/	/
CC(C)(C)c1ccc(O)c(N=Cc2c(O)ccc3ccccc23)c1	-3	10	-2	69*	9	1	8
CCCCNC(=O)c1c(N)n(CCCOC)c2nc3ccccc3nc12	-8	14	-3	51*	9	8	17
Cc1cccc(OP(N)(=O)Oc2cccc(C)c2)c1	4	3	1	-4	1	8	/
NC1CCc2cc(O)c(O)cc2C1 (stereo not given)	-1	9	1	21	-8	-4	/
CN1CCc2nc(SCc3cccc(Br)c3)c(C#N)cc2C1	17	-9	0	4	-1	3	/
C[C@]12CCC3C(CC[C@H]4C[C@@H](O)CC[C@]34C)C1CCC2=O (stereo not given in full)	/	4	/	/	/	/	/
CC(C)CN(CC(C)C)c1ccc(C=C2C(=O)NC(=S)NC2=O)cc1[N+](=O)[O-]	9	3	1	42*	11	9	27
O=[N+]([O-])c1cc(O)c(O)c([N+](=O)[O-])c1	0	13	4	39*	4	-1	31
COc1cc(/C=C/c2nc3ccccc3c(=O)n2-c2ccc(O)cc2)ccc1O	-1	3	-8	-13	7	26	/
